Results filed as inconclusive are left out. The source made the active and inactive calls. The call rests on the fitted dose curve; in most records, active means well fitted curve in the direction sought with a large enough effect; inconclusive means small, poorly fitted or top-dose-only effect, or another doubt; inactive means no such curve, though single readings can be large; an effect the other way counts as inactive or inconclusive.
Columns and labels:
[1] = qHTS of pediatric cancer cell lines to identify multiple opportunities for drug repurposing: Primary screen for BT-12 cells (AID 1347101); further: nearly all actives have a fitted effect of over 25% in size
Summary of the method: (§1)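 Cells (500-1,000/well) rested 5 h, then received compounds for 48 h; metabolically active cells were measured by CellTiter-Glo luminescence. Final concentrations spanned up to 46 µM (MIPE, 11-point) or 0.59 nM-46 µM (NPC, 8-point) in primary screens, 11-point in follow-ups.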

[2] = qHTS of pediatric cancer cell lines to identify multiple opportunities for drug repurposing: Primary screen for OHS-50 cells (AID 1347103); further: nearly all actives have a fitted effect of over 40% in size
Summary of the method: as §1

[3] = qHTS of pediatric cancer cell lines to identify multiple opportunities for drug repurposing: Primary screen for RD cells (AID 1347104); further: nearly all actives have a fitted effect of over 55% in size
Summary of the method: (§2)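 Luminescence from CellTiter-Glo served as readout of metabolically active cells after 48 h compound exposure. Titrations: MIPE 11-point, from 0.78 nM; NPC 8-point, from 0.59 nM (final). Concentration-response curves came straight from the primary screen.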

[4] = qHTS of pediatric cancer cell lines to identify multiple opportunities for drug repurposing: Primary screen for MG 63 (6-TG R) cells (AID 1347105); further: nearly all actives have a fitted effect of over 50% in size
Summary of the method: as §2

[5] = qHTS of pediatric cancer cell lines to identify multiple opportunities for drug repurposing: Primary screen for control Hh wild type fibroblast cells (AID 1347106); further: nearly all actives have a fitted effect of over 55% in size
Summary of the method: (§3)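 Cells (500-1,000/well) in growth media were settled 5 h at 37 degrees C, then given compounds for 48 h. Viability was read as CellTiter-Glo luminescence. Primary runs used MIPE at 11 points (0.78 nM-46 µM) and NPC at 8 points (0.59 nM-46 µM); follow-ups used 11 points.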

[6] = qHTS of pediatric cancer cell lines to identify multiple opportunities for drug repurposing: Primary screen for Rh30 cells (AID 1347107); further: nearly all actives have a fitted effect of over 75% in size
Summary of the method: as §3

[7] = qHTS of pediatric cancer cell lines to identify multiple opportunities for drug repurposing: Primary screen for Rh41 cells (AID 1347108); further: nearly all actives have a fitted effect of over 70% in size
Summary of the method: as §2

[8] = qHTS of pediatric cancer cell lines to identify multiple opportunities for drug repurposing: Primary screen for Rh18 cells (AID 1347102); further: nearly all actives have a fitted effect of over 65% in size
Summary of the method: as §3

[9] = qHTS of pediatric cancer cell lines to identify multiple opportunities for drug repurposing: Confirmatory screen for NB1643 cells (AID 1347109); further: nearly all actives have a fitted effect of over 45% in size
Summary of the method: as §3

[10] = qHTS of pediatric cancer cell lines to identify multiple opportunities for drug repurposing: Confirmatory screen for A673 cells (AID 1347110);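 further: cells exposed to compound for 48 h before the viability read; nearly all actives have a fitted effect of over 65% in size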
Summary of the method: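 A673 cells at 500-1,000 cells/well were dosed 5 h after plating, in dilution series up to 46 uM final; primary runs used 8 or 11 points and confirmatory runs used 11 points. Viability was read by CellTiter-Glo luminescence after 48 h, against DMSO and 2.3 uM bortezomib controls.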

Measured: Potency
Potency means the concentration at half of the fitted maximal effect.

CCN1CCN(C(=O)Cc2ccc(Nc3ncc(F)c(Nc4ccc(C(=O)Nc5ccccc5Cl)cc4)n3)cc2)CC1
inactive: [5]
active: [1] 19.3 µM | [2] 4.32 µM | [3] 13.2 µM | [4] 9.35 µM | [6] 23.5 µM | [7] 18.7 µM

CCC(=O)O[C@@H]1C=C2CCC3C(CCC4(C)C3CC[C@@H]4OC(=O)CC)C2CC1 (stereo not given in full)
inactive: [1] | [8] | [3] | [4] | [5] | [6] | [7]

Clc1ccccc1C(c1ccccc1)(c1ccccc1)n1cccn1
inactive: [1] | [8] | [3] | [4] | [5] | [6] | [7]

C1=C2CCCN[C@H]2[C@@H]2C[C@H]1[C@@H]1CCCCN1C2
inactive: [1] | [2] | [3] | [4] | [5] | [6] | [7]

C[C@]12CC[C@H]3[C@@H](CCC4=CC(=O)CC[C@@]43C)[C@H]1CC[C@H]2O
inactive: [1] | [8] | [3] | [4] | [5] | [6] | [7]

CSCC[C@@H](NC(=O)[C@@H](Cc1ccccc1)NC(=O)CNC(=O)CNC(=O)[C@@H](N)Cc1ccc(O)cc1)C(=O)O
inactive: [1] | [2] | [3] | [4] | [5] | [6] | [7]

CN1[C@H]2CC(O)C[C@H]1[C@H]1O[C@H]12 (stereo not given in full)
active: [1] 19.3 µM | [2] 9.68 µM | [3] 33.2 µM | [4] 14.8 µM | [6] 23.5 µM | [7] 23.5 µM
inactive: [5]

NC1=NC(=O)N2CC12 (stereo not given)
active: [1] 21.7 µM
inactive: [8] | [4] | [5] | [6] | [7]

COCC1(CO)C(=O)C2CCN1CC2 (stereo not given)
active: [1] 21.7 µM | [2] 3.85 µM | [4] 18.7 µM | [7] 20.9 µM
inactive: [3] | [5]

CC[C@@H]1[C@@H](C)O[C@@](O)([C@@H](C)[C@H](O)[C@H](C)[C@H]2OC(=O)C=CC=C[C@@H](C)[C@@H]([C@@H](C)[C@@H](O)[C@H](C)[C@@]3(O)C[C@H](O[C@H]4C[C@H](O)[C@H](O)[C@H](C)O4)[C@H](CC)[C@@H](C)O3)OC(=O)C=CC=C[C@@H]2C)C[C@H]1O[C@H]1C[C@H](O)[C@H](O)[C@H](C)O1
active: [1] 0.863 µM | [2] 0.306 µM | [3] 0.264 µM | [4] 0.59 µM | [5] 9.35 µM | [6] 0.935 µM | [7] 0.743 µM
inactive: [9]

CC(=CCCC1=CCC(C2=CC(=O)OC2O)OC1O)CCC1=C(C)CCCC1(C)C (stereo not given)
inactive: [1] | [2] | [3] | [5] | [6]

O=[N+]([O-])c1c(Cl)c(Cl)cc(Cl)c1Cl
inactive: [1] | [2] | [3] | [4] | [5] | [6] | [7]

COC(C)(C)CCCC(C)C/C=C/C(C)=C/C(=O)OC(C)C (stereo not given)
inactive: [1] | [2] | [3] | [4] | [5] | [6] | [7]

CC1(C)CC/C(=C/c2ccc(Cl)cc2)C1(O)Cn1cncn1 (stereo not given)
inactive: [1] | [8] | [3] | [5] | [6] | [7]

CCCCC(CC)COC(=O)c1ccccc1C(=O)OCC(CC)CCCC (stereo not given)
inactive: [1] | [2] | [3] | [4] | [5] | [6] | [7]

C1CCC(NC2CCCCC2)CC1
inactive: [1] | [2] | [3] | [4] | [5] | [6] | [7]

CN(C)[C@@H]1C(=O)C(C(N)=O)=C(O)[C@@]2(O)C(=O)C3=C(O)c4c(O)cccc4[C@@](C)(O)[C@H]3[C@H](O)[C@@H]12
inactive: [1] | [8] | [3] | [4] | [5] | [6] | [7]

CC(=O)[O][Hg][c]1ccccc1
active: [1] 3.47 µM | [8] 2.66 µM | [3] 0.944 µM | [4] 2.66 µM | [6] 2.66 µM | [7] 1.06 µM | [9] 1.47 µM | [10] 1.04 µM

OCCCBr
inactive: [1] | [2] | [3] | [4] | [5] | [6] | [7]

S=C(SSC(=S)N1CCCCC1)N1CCCCC1
inactive: [6]
active: [1] 0.0389 µM | [8] 0.0299 µM | [3] 0.0299 µM | [5] 1.06 µM | [10] 10.4 µM

N#C[C@H](O[C@@H]1O[C@H](CO[C@@H]2O[C@H](CO)[C@H](O)[C@H](O)[C@H]2O)[C@H](O)[C@H](O)[C@H]1O)c1ccccc1
inactive: [5]
active: [1] 24.3 µM | [2] 21.7 µM | [3] 33.2 µM

CC(C)NCC(O)c1ccc([N+](=O)[O-])cc1 (stereo not given)
inactive: [1] | [8] | [3] | [4] | [5] | [6] | [7]

CN(C)NC(=O)CCC(=O)O
inactive: [1] | [8] | [3] | [4] | [6]

COC(=O)c1cncn1C(C)c1ccccc1 (stereo not given)
inactive: [1] | [2] | [3] | [4] | [5] | [6] | [7]

C#CC1(O)CCC2C3CCC4=CC(=O)CCC4(C)C3CCC21C (stereo not given)
inactive: [1] | [2] | [3] | [4] | [5] | [6] | [7]

CC1=C(C(=O)O)N2C(=O)[C@@H](N)[C@H]2SC1
inactive: [1] | [8] | [3] | [4] | [5] | [6] | [7]

CC(=Cc1csc(C)n1)[C@@H]1C[C@H]2O[C@]2(C)CCC[C@H](C)[C@@H](O)[C@@H](C)C(=O)C(C)(C)[C@@H](O)CC(=O)O1
inactive: [1] | [8] | [5] | [6]
active: [10] 0.0074 µM

CC(C)[C@H]1C(=O)N[C@H](CO)Cc2c[nH]c3cccc(c23)N1C
inactive: [1] | [8] | [3] | [6] | [7]

CO[C@H]1CCC(O[C@H]2C[C@H]([C@]3(C)CC[C@]4(C[C@H](O)[C@@H](C)[C@@H]([C@@H](C)C=C(C)C(=O)[C@H](C)C[C@H](C)C(=O)O)O4)O3)O[C@]3(O[C@@H]([C@H]4O[C@@](O)(CO)[C@H](C)C[C@H]4C)C[C@H]3C)[C@H]2C)O[C@H]1C (stereo not given in full)
active: [1] 0.273 µM | [8] 2.96 µM | [3] 1.87 µM | [4] 7.43 µM | [6] 3.72 µM | [7] 1.87 µM | [9] 2.93 µM | [10] 1.85 µM

Nc1ccc([N+](=O)[O-])cc1
inactive: [1] | [8] | [4] | [5] | [6] | [7]

COC1=CC(C)=C[C@@H](C)[C@@H](O)[C@@H](C)CC(C)=CC=C[C@H](OC)[C@H]([C@@H](C)[C@@H](O)[C@H](C)[C@@]2(O)C[C@@H](O)[C@H](C)[C@@H](C(C)C)O2)OC1=O
active: [8] 14.8 µM | [2] 0.0014 µM | [3] 0.001 µM | [4] 0.0059 µM | [5] 0.0418 µM | [7] 16.6 µM
inactive: [10]

CC(O)=C(C#N)C(=O)Nc1cc(Br)ccc1Br
inactive: [1] | [3] | [4] | [5] | [6]

CS(=O)(=O)c1ccc(C(=O)C2C(=O)CCCC2=O)c([N+](=O)[O-])c1
inactive: [1] | [2] | [4] | [5] | [6] | [9] | [10]

C[C@@H]1[C@H](O)[C@@H](C)C=CC=CCCC=CC=CC=CC=C[C@H](O[C@H]2O[C@@H](C)[C@H](O)[C@@H](N)[C@@H]2O)CC2O[C@](O)(C[C@@H](O)[C@H](O)CC[C@@H](O)C[C@@H](O)C[C@@H](O)CC(=O)O[C@H]1C)C[C@H](O)[C@H]2C(=O)O
inactive: [8] | [2] | [3] | [4] | [5] | [6] | [7]

CC(N[C@H]1C[C@H]1c1ccccc1)c1ccc2c(c1)OCCO2 (stereo not given in full)
inactive: [8] | [2] | [3] | [4] | [5] | [6] | [7]

CC(C)(C)NC[C@H](O)c1ccc(O)cc1Cl
inactive: [1] | [3] | [4] | [5] | [6] | [7]

CCOP(=O)(OCC)C(C)NC(=O)N(CCCl)N=O (stereo not given)
inactive: [8] | [2] | [3] | [4] | [5] | [6] | [7]

CC(C)(O)C=CC(=O)[C@](C)(O)[C@H]1[C@H](O)C[C@]2(C)[C@@H]3CC=C4[C@@H](C=C(O)C(=O)C4(C)C)[C@]3(C)C(=O)C[C@@]12C
active: [1] 0.243 µM | [3] 0.166 µM | [4] 0.0296 µM | [6] 8.33 µM | [7] 0.469 µM | [9] 0.117 µM | [10] 5.22 µM

Reference: PubChem BioAssay (NCATS)
